In PubChem BioAssay (NCATS):
Inconclusive results are not listed. Values without a mark were called inactive. Activity calls are given as the source filed them. Calls come from the whole dose curve; as a rule, active = well fitted inhibition curve with a large enough effect; inconclusive = small, poorly fitted or top-dose-only effect; inactive = no such curve, though single readings can be large or run the other way.

assay: Primary qHTS for small molecule stabilizers of the endoplasmic reticulum resident proteome: Secreted ER Calcium Modulated Protein (SERCaMP) assay (AID 1508630); settings: SH-SY5Y GLuc-SERCaMP (Gaussia luciferase released on ER calcium loss) secretion, thapsigargin, luminescence; series mostly up to 38.4 µM; activity change, negative = inhibition: at the top concentration
In short: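 The SH-SY5Y reporter protocol was run at 3 concentrations up to 38.3 uM (primary) or 11 concentrations (follow-up): 16 h compound, 100 nM thapsigargin for 4 h, then extracellular luciferase luminescence.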
% is set by controls: 0 for no effect and ±100 for the full control effect.

Structure (SMILES)	activity change, negative = inhibition	outcome
CCN(CC)Cc1ccc2cc(COC(=O)Nc3ccc(C(=O)NO)cc3)ccc2c1	110%	
COc1cc(C(=O)NC2CCN(C)CC2)ccc1Nc1ncc2c(n1)N(C1CCCC1)CCC(=O)N2C(C)C	0%	
C[C@@H]1C(=O)O[C@H]2CC34[C@H]5C[C@@H](C(C)(C)C)C36[C@H](OC(=O)[C@@H]6O)O[C@@]4(C(=O)O5)[C@]21O (some centres undefined)	-109%	
Nc1cccc2c1C(=O)N(C1CCC(=O)NC1=O)C2=O (centres undefined)	-20.2%	
COc1cc([C@@H]2c3cc4c(cc3[C@@H](O[C@@H]3O[C@@H]5CO[C@@H](c6cccs6)O[C@@H]5[C@H](O)[C@@H]3O)[C@H]3COC(=O)[C@H]23)OCO4)cc(OC)c1O	216%	
Cn1cnc2c(F)c(Nc3ccc(Br)cc3F)c(C(=O)NOCCO)cc21	87.2%	
COc1cc(C(C)C)c(Oc2cnc(NC(CO)CO)nc2N)cc1I	0%	
O=C(C=Cc1ccc(CN(CCO)CCc2c[nH]c3ccccc23)cc1)NO	0%	
C[C@H]1COc2c(N3CCN(C)CC3)c(F)cc3c(=O)c(C(=O)O)cn1c23		inactive
CC(=O)O[C@]1(C(C)=O)CC[C@H]2[C@@H]3C=C(C)C4=CC(=O)CC[C@]4(C)[C@@H]3CC[C@@]21C	238%	
CCOC(=O)C1=C(C)NC(=S)NC1c1cccc(O)c1 (centres undefined)	23.7%	
CC(=O)O[C@H]1C[C@@H]2CC[C@H]3[C@H]4C[C@H]([N+]5(C)CCCCC5)[C@@H](OC(C)=O)[C@@]4(C)CC[C@@H]3[C@@]2(C)C[C@H]1N1CCCCC1	38.7%	
O=C1NC(O)CCN1[C@@H]1O[C@H](CO)[C@H](O)[C@H]1O (some centres undefined)	9.38%	
COc1cc(C=CC(=O)CC(=O)C=Cc2ccc(O)c(OC)c2)ccc1O	-29.3% [at 76.3 µM]	
CC1(C)CC(O)CC(C)(C)N1[O]	-1.52%	
COc1ccc(S(=O)(=O)Nc2cc(-c3c(O)ccc4ccccc34)c(O)c3ccccc23)cc1	180%	
COc1cccc2c1C(=O)c1c(O)c3c(c(O)c1C2=O)C[C@@](O)(C(C)=O)C[C@H]3O[C@H]1C[C@H](N)[C@H](O)[C@H](C)O1	280%	
Cc1cnc(NC(=O)Nc2cc(Br)c(C)cc2OC[C@@H]2CNCCO2)cn1	-10.5%	
COc1ccc(C=Cc2cc(OC)c(OC)c(OC)c2)cc1NC(=O)[C@H](N)CO	11.2%	
CC(=O)SCC(Cc1ccccc1)C(=O)NCC(=O)OCc1ccccc1 (centres undefined)	302%	

Structure (SMILES)	activity change, negative = inhibition	outcome
Cc1nc(NC(=O)N2CCC[C@@H]2C(N)=O)sc1-c1ccnc(C(C)(C)C(F)(F)F)c1	157%	
COc1cccc2c1C(=O)c1c(O)c3c(c(O)c1C2=O)C[C@@](O)(C(=O)CO)C[C@@H]3O[C@H]1C[C@H](N)[C@H](OC2CCCCO2)[C@H](C)O1 (some centres undefined)	21.4%	
C[C@]12CC[C@@H]3c4ccc(O)cc4CC[C@H]3[C@H]1CC[C@H]2O	63.3%	
COc1cccc2c1C(=O)c1c(O)c3c(c(O)c1C2=O)C[C@@](O)(C(=O)CO)C[C@H]3O[C@H]1C[C@H](N)[C@H](O)[C@H](C)O1	137%	
Cc1cc(O)c2c(c1)C(=O)c1cccc(O)c1C2=O	15.2%	
CCN1CCN(C(=O)N[C@H](C(=O)N[C@@H]2C(=O)N3C(C(=O)O)=C(CSc4nnnn4C)CS[C@@H]23)c2ccc(O)cc2)C(=O)C1=O	67.9% [at 13 µM]	
OCCNC1CCCc2c1[nH]c1ccc(-c3ccccc3)cc21 (centres undefined)	210%	
C=C[C@@H]1CN2CCC1C[C@H]2[C@H](O)c1ccnc2ccc(OC)cc12 (some centres undefined)	-18.4%	
CCCNC(=O)[C@H]1O[C@H]1C(=O)N[C@H](C(=O)N1CCC[C@@H]1C(=O)OC)C(C)CC (some centres undefined)	405%	
O=C(Nc1cc2cc[nH]c2cn1)c1ccccc1	16.9%	
CC(C)C[C@H](NC(=O)[C@@H](NC(=O)c1cccc(-c2ccccc2)n1)[C@@H](C)O)B(O)O	0%	
CON=C(C(=O)N[C@@H]1C(=O)N2C(C(=O)O)=C(Cn3ccc(=N)n3CCO)CS[C@H]12)c1csc(N)n1	17.6%	
CCN(CC)CCNC(=O)c1c(C)[nH]c(C=C2C(=O)Nc3ccc(F)cc32)c1C	361% [at 76.3 µM]	
C#CCC(Cc1cnc2nc(N)nc(N)c2n1)c1ccc(C(=O)N[C@@H](CCC(=O)O)C(=O)O)cc1 (some centres undefined)	4.84%	
COc1ccc(CCC(=O)c2c(O)cc(O[C@@H]3O[C@H](CO)[C@@H](O)[C@H](O)[C@@H]3O[C@@H]3O[C@@H](C)[C@H](O)[C@@H](O)[C@@H]3O)cc2O)cc1O	0%	
COC(=O)[C@@H]1[C@H]2C[C@@H]3c4[nH]c5ccccc5c4CCN3C[C@@H]2CC[C@@H]1O	16.5%	
C[C@H]1[C@@H](OC(=O)CCC(=O)O)O[C@@H]2O[C@@]3(C)CC[C@@H]4[C@H](C)CC[C@@H]1[C@@]24OO3	185%	
CC[C@H]1OC(=O)[C@H](C)[C@@H](O[C@H]2C[C@@](C)(OC)[C@@H](O)[C@H](C)O2)[C@H](C)[C@@H](O[C@@H]2O[C@H](C)C[C@H](N(C)C)[C@@H]2O)[C@](C)(OC)C[C@@H](C)C(=O)[C@H](C)[C@@H](O)[C@]1(C)O	-6.21%	
CC(=O)N1CCN(c2ccc(OCc3nn(C)c(C)c3-c3cccc4c(CCCOc5cccc6ccccc56)c(C(=O)O)n(Cc5cccnc5)c34)cc2)CC1	203%	
